High-throughput results as filed in PubChem.
This is a sample that favours compounds with a hit; in the whole collection about 3.2% have one here.
ClpP mod = qHTS Assay for Activators of ClpP | purified B. subtilis ClpP, FRET peptide cleavage, 20 min | Potency, µM (highest dose often 57.5 µM) | 340,000 compounds, 1.9% hits | AID 651965, 2013; active = well fitted falling curve with a large enough effect; inconclusive = small, poorly fitted or top-dose-only effect; inactive = no such curve, though single readings can be large or run the other way; also: the source files actives as falling curves though it sought activators and does not explain the sign; nearly all actives have a fitted effect of over 65% in size
Target sequence (P80244 whole entry, looked up): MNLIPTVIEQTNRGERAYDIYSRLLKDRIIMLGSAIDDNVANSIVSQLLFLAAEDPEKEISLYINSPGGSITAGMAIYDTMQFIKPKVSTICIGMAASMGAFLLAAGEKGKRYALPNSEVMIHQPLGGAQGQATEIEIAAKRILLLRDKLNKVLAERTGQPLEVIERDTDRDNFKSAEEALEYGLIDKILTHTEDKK
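ClpP 10 microg/mL final, pH 8 Tris/KCl buffer with BSA, glycerol, Tween-20; compound pinned in; FRET-FV substrate; RT 20 min; Ex320/Em430; ΔFRET vs ADEP 5.8 microM, DMSO, no enzyme.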
GLP1R cytotox = cytotoxicity counter-screen for GLP-1 receptor inverse agonists. Potency, µM (titrated, usually from 38.3 µM), usual class: inhibitors. 410,000 compounds, 0.13% hits. HEK293 cAMP-luciferase reporter cells, luminescence, 24 h. AID 624418;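 also: loss of luciferase light is scored as toxicity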
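Quantitative HTS format, 1536 wells, 200 cells/uL seeded. Compounds: 23 nL, 24 h, 37 °C. Detection: luciferase reagent, luminescence at 12 min RT; decreased signal taken as cytotoxic.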
GLP-1R agonist = agonists of human GLP-1 receptor. P43220. Potency, µM (top dose mostly 45.6 µM), hits mostly activators. HEK293 GLP-1R CRE-luciferase, luminescence, 4-6 h; cells express a hypersensitive GLP-1R form. AID 624172. 380,000 compounds, 0.007% hits
Target sequence (P43220 whole entry, looked up): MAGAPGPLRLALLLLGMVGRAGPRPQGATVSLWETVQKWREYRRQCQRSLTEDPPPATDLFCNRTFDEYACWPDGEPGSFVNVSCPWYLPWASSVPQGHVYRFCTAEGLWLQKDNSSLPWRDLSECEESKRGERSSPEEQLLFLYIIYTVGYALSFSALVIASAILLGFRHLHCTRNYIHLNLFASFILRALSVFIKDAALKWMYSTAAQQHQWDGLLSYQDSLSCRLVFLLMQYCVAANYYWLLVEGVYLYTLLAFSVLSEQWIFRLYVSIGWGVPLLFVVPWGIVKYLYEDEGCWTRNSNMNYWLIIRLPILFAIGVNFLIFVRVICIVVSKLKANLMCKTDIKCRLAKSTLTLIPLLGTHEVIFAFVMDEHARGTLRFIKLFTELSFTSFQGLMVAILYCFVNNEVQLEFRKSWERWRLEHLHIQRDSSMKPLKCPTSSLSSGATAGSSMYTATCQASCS
GLP-1R inv ag = acts as inverse agonist at human GLP-1 receptor. P43220. 410,000 compounds, 1.6% hits. HEK293 GLP-1R CRE-luciferase, luminescence, 24 h; GLP-1R form is constitutively active. Potency, µM (series often up to 38.3 µM), actives largely listed as inhibitors. AID 624417; also: nearly all actives have a fitted effect of over 55% in size
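Cells are plated, allowed 12 hours at 37 deg C, then treated with compounds for 24 hr before luciferase detection reagent is added and luminescence is read after 12 min at room temperature. The HEK293 line carries constitutively active GLP-1R with a cAMP-responsive reporter.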
Large screens that a line does not name were inactive. Unless noted, calls follow the shape of the dose curve; as a rule, active = well fitted curve in the direction sought with a large enough effect; inconclusive = small, poorly fitted or top-dose-only effect, or another doubt; inactive = no such curve, though single readings can be large; an effect the other way counts as inactive or inconclusive.

CCOc1ccc(NC(=O)N2CCN3CCCCC3C2)cc1 (stereo not drawn)	none (no result: GLP-1R agonist)
C/C(=N\Nc1cc(N2CCCCC2)nc(C)n1)c1ccc(Br)cc1	GLP1R cytotox inconclusive, GLP-1R inv ag 10µM
CC(=O)Nc1cccc(-c2ccnc3c2CC(C)(C(=O)Nc2cccc(C(F)(F)F)c2)O3)c1 (stereo not drawn)	GLP-1R inv ag 11µM
CC(C)(C)c1ccc(OCC(O)CN2CCN(C(=O)c3ccccc3)CC2)cc1 (stereo not drawn)	GLP-1R inv ag 10µM
Cc1cc(Br)cc(C)c1OCC(=O)Nc1ccc(S(=O)(=O)Nc2ncccn2)cc1	GLP-1R inv ag inconclusive (no result: GLP-1R agonist)
CCOC(=O)c1[nH]c2ccc(OC)cc2c1NC(=O)CCN1CCc2ccccc2C1	ClpP mod 28µM
CCCN(CC1CC1)C(=S)NC(=O)c1cc(Br)ccc1Cl	GLP1R cytotox 3.2µM
O=[N+]([O-])c1cc(-c2csc(NCCc3nc4cc(Cl)c(N5CCCCC5)cc4n3CCCO)n2)ccc1Cl	GLP-1R inv ag 2.2µM
O=C(Nc1ncc2c(n1)-c1ccccc1CC2)c1ccc(Cl)cc1	ClpP mod 28µM, GLP-1R inv ag inconclusive
CCCCCNCC(=O)Nc1cccc(C(=O)Nc2cccc(C(F)(F)F)c2)c1	ClpP mod 28.2µM, GLP1R cytotox inconclusive, GLP-1R inv ag 6.31µM
O=C(Nc1cc(Cl)ccc1Oc1ccccc1)C1=COCCO1	GLP-1R inv ag inconclusive
CCOC(=O)N(C)c1ccc(C(O)(C(F)(F)F)C(F)(F)F)cc1	ClpP mod 32µM, GLP-1R inv ag inconclusive
Cc1ccccc1S(=O)Cc1ccc(C(=O)NCc2ccccc2Cl)o1 (stereo not drawn)	none
O=C(Cn1cnc2ccccc2c1=O)N1CCN(Cc2ccccc2)CC1	ClpP mod 20µM
O=C(NC(Cc1ccccc1)C(=O)O)c1ccccc1 (stereo not drawn)	none
COC(=O)c1cc(=O)nc2sc(-c3cccs3)nn12	none
CC1(C)OC(=O)C2(Cc3cc(C(F)(F)F)ccc3N3CCCCC32)C(=O)O1 (stereo not drawn)	none (no result: GLP1R cytotox, GLP-1R agonist, GLP-1R inv ag)
O=C(CC1C(=O)N(c2ccccc2)C(=O)N1CCC1=CCCCC1)Nc1ccc(F)cc1 (stereo not drawn)	GLP-1R inv ag 10µM (no result: GLP-1R agonist)
Cc1cc(=O)oc2c3c4c(cc12)OCCN4CCC3	ClpP mod 22.4µM
Cc1ccc(C(=O)NC(C)CCc2ccccc2)cc1S(=O)(=O)N1CCOCC1 (stereo not drawn)	ClpP mod 28.2µM
CC12C=CC(=O)C=C1CCC1C2C(O)CC2(C)C1CCC2(O)C(=O)COC(=O)CCC(=O)O (stereo not drawn)	none (no result: ClpP mod, GLP1R cytotox, GLP-1R inv ag)
CCCCOC(=O)c1ccc(NC(=O)Cc2coc3ccc(C(C)C)cc23)cc1	GLP1R cytotox inconclusive, GLP-1R inv ag 7.94µM (no result: GLP-1R agonist)
Cc1ccc(CNc2ncnc3onc(C)c23)cc1	none
CC(=O)c1cc(-c2ccccc2)n(CC(=O)NCc2ccccc2C)c1C	none (no result: GLP-1R agonist)
CN(C)CCC1Sc2ccccc2Oc2ccccc21 (stereo not drawn)	GLP1R cytotox inconclusive, GLP-1R inv ag inconclusive
COc1cc2[nH]c(=O)n(CCCCCC(=O)N3CC=C(c4ccccc4)CC3)c(=O)c2cc1OC	ClpP mod 18µM
Nc1nc(Cl)nc2c1ncn2C1CC(O)C(CO)O1 (stereo not drawn)	GLP-1R inv ag 5.6µM
Cc1ccc(CN2C(=O)c3ccccc3Sc3ccc(C(=O)OCc4ccco4)cc32)cc1	none
CCCOc1ccc(NC(=O)CC2C(=O)N(c3ccccc3)C(=O)N2CCC(C)C)cc1 (stereo not drawn)	GLP-1R inv ag inconclusive (no result: GLP-1R agonist)
COc1ccccc1CNC(=O)c1ccc(N2CCCC2)c(NC(=O)NCc2ccc(C)cc2)c1	none (no result: GLP-1R agonist)
COc1ccc(Cc2nc3c4c(ncn3n2)Oc2ccc3ccccc3c2C4c2ccc(OC)c(OC)c2)cc1 (stereo not drawn)	ClpP mod 12.6µM, GLP-1R inv ag inconclusive
CC(C)CN1CC(=O)N2C(c3ccccc3)c3[nH]c4ccccc4c3C[C@H]2C1=O (stereo partly drawn)	GLP-1R inv ag 10µM
N#Cc1nc(COc2ccc(-c3ccccc3)cc2)oc1N1CCC(C(N)=O)CC1	none (no result: GLP1R cytotox, GLP-1R agonist, GLP-1R inv ag)
OCCCc1nc2n(n1)C(c1ccccc1Cl)C=C(c1cccs1)N2 (stereo not drawn)	ClpP mod 22µM
O=C(NN1CCCC1)NS(=O)(=O)c1ccc(Cl)cc1	none (no result: ClpP mod, GLP1R cytotox, GLP-1R inv ag)
COCCNc1ncnc2c1cnn2-c1cc(Cl)ccc1C	none (no result: GLP-1R agonist)
CCOC(=O)c1cc2c(ccn2C)n1Cc1ccc(Cl)cc1	GLP-1R inv ag inconclusive
N#Cc1c(N)n(-c2ccc(N)cc2)c2nc3ccccc3nc12	none (no result: ClpP mod)
CN(C)c1ccc(/C=N/Nc2nc3ccccc3o2)cc1	GLP-1R inv ag 3.5µM
CN(C)S(=O)(=O)c1ccc(N2CCCC2)c(C(=O)Nc2nc3c(ccc4ccccc43)s2)c1	ClpP mod 28µM
COc1ccc(-c2c(C)nn3c(N4CCN(Cc5ccccc5)CC4)cc(C)nc23)cc1OC	none
O=C(N/N=C/c1cccc2ccccc12)c1n[nH]c2c1CCCC2	GLP-1R inv ag 1.1µM (no result: ClpP mod)
COCCCNCCCCOc1ccc(Br)cc1C	GLP-1R inv ag 2.82µM
O=C(N/N=C/c1ccc(N2CCOCC2)s1)c1ccccc1Br	none (no result: ClpP mod)
Nc1c(C(=O)Nc2ccccc2F)sc2nc(-c3cccnc3)ccc12	none
Cc1ccc(S(=O)(=O)NCCc2csc(-c3ccc(Cl)cc3)n2)cc1	GLP-1R inv ag inconclusive
Cc1cc(C)c2cc(CN(CCN(C)C)C(=O)Nc3ccccc3Cl)c(=O)[nH]c2c1	GLP-1R inv ag 10µM
COC(=O)[C@]12CCCCC=C1N(Cc1cccc3ccccc13)C(=O)[C@H](CC(=O)NCCCCc1ccccc1)C2	GLP-1R inv ag inconclusive
COc1ccc(-c2onc(C)c2C)cc1S(=O)(=O)NC1CCC(C)CC1 (stereo not drawn)	GLP-1R inv ag inconclusive (no result: GLP-1R agonist)
CCOC(=O)c1[nH]c2ccc(OCC)cc2c1NC(=O)CN1CCN(c2ccccc2)CC1	ClpP mod inconclusive
Oc1cccc(C2c3[nH]c4ccccc4c3CCN2Cc2ccoc2)c1 (stereo not drawn)	GLP-1R inv ag inconclusive
COc1ccc(CCn2c(=S)[nH]c(=O)c3cccnc32)cc1OC	none (no result: GLP1R cytotox, GLP-1R agonist, GLP-1R inv ag)
N#Cc1cccc2c1-c1ccccc1/C2=N/NC(N)=S	GLP1R cytotox inconclusive, GLP-1R inv ag inconclusive
Cc1ccc(CCNC(=O)c2c(C)nn(-c3ccc(F)cc3)c2-n2cccc2)cc1	GLP-1R inv ag 6.3µM
CCCCN(C)Cc1cc(=O)oc2cc3c(cc12)CCCC3	ClpP mod 14µM, GLP-1R inv ag inconclusive
Cc1ccc(C)c(C(=O)CSc2nnnn2C(C)C)c1	none
NC(=S)N/N=C/c1ccccc1	none
Cn1ncc([N+](=O)[O-])c1C(=O)Nc1ccc2c(c1)OCCO2	ClpP mod 31.6µM
